This is a sample that favours compounds with a hit; in the whole collection about 19% have one here.
DT40 TDP1 no CPT – qHTS for Inhibitors of human tyrosyl-DNA phosphodiesterase 1 (TDP1): qHTS in cells in absence of CPT; Potency, µM (top dose mostly 46.2 µM), for inactives: at the top dose activity change, negative = growth inhibition, usual class: inhibitors; AID 686978, 2013; actives 15% (n = 420,000); DT40 Tdp1-/- hTDP1 cells, no CPT, ATP luminescence, 48 h; note: nearly all actives have a fitted effect of over 55% in size
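Growth kinetics read by CellTiter-Glo luminescence after ≥48 hr at 37 °C. Cells: DT40 Tdp1-/- stably carrying human TDP1, 400 per well, compound exposure in the absence of CPT (DMSO vehicle).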
TDP1 cell CPT – growth inhibition of DT40 Tdp1-/-;hTDP1 cells with camptothecin (screen for TDP1 inhibitors) | chicken DT40 Tdp1-/-;hTDP1 cells + 20 nM CPT, ATP luminescence, 48 h | Potency, µM (doses to about 46.2 µM), without a hit: at the highest dose activity change, negative = growth inhibition, most hits filed as inhibitors | actives 12% (n = 420,000) | AID 686979; note: nearly all actives have a fitted effect of over 55% in size
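Chicken DT40 Tdp1-/- cells complemented with human TDP1, 400 cells/well, exposed to compounds plus 20 nM camptothecin for at least 48 h at 37 C; viability read as ATP content by CellTiter-Glo luminescence.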
HT1080 IDH1KD tx – kills HT-1080 cells with IDH1 knockdown. HT-1080 IDH1 knockdown viability, ATP luminescence, 48 h. Potency, µM (series often up to 46.1 µM), inactives show top-dose activity, negative = toxicity, hits mostly cytotoxic. actives 2% (n = 360,000). AID 686971;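 note: 0% = DMSO wells and -100% = cell-free medium wells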
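Luminescent ATP read-out (CellTiter-Glo, 10 min at room temperature) after 48 h compound exposure at 37 °C gave viability of IDH1-knockdown HT-1080 cells. Activity was normalised to DMSO and cell-free wells, then fitted as concentration-response curves.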
HT1080NT lethal – kills 2HG-producing HT-1080-NT fibrosarcoma cells; HT-1080-NT fibrosarcoma viability, CellTiter-Glo ATP luminescence, 48 h; Potency, µM (doses to about 46.1 µM), without a hit: at the top dose activity, negative = less viability, most hits filed as cytotoxic; actives 1.6% (n = 360,000);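 note: NT is the 2HG producing partner of a matched IDH1 knockdown line; 0% = DMSO-treated cells and -100% = media-only wells without cells; nearly all actives have a fitted effect of over 55% in size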
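750 cells/well, RPMI + 5% FBS; 2 h settle, compound pin-transfer, 48 h at 37 degrees C. CellTiter-Glo 10 min RT, luminescence. Normalized to DMSO and media-only wells.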
KB-3-1 tox – KB-3-1 parental cell cytotoxicity; KB-3-1 viability, CellTiter-Glo ATP luminescence, 72 h; Potency, µM (titrated, usually from 46.1 µM), hits mostly cytotoxic; actives 1.4% (n = 400,000); note: nearly all actives have a fitted effect of over 60% in size
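Luminescent ATP read-out (CellTiter-Glo) measures survival of drug-naive KB-3-1 cells after 72 h compound exposure at 37 °C. Titration series was screened from lowest to highest concentration, with DMSO vehicle plates as background controls.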
KB-V1 cytotox – KB-V1 MDR subline cytotoxicity; KB-V1 MDR cells viability, CellTiter-Glo, 72 h; Potency, µM (doses to about 46.1 µM), most hits filed as cytotoxic; actives 3.4% (n = 400,000); AID 1347076; note: nearly all actives have a fitted effect of over 60% in size
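Potencies derive from concentration-effect curves fitted to normalized luminescence (CellTiter-Glo) of KB-V1 cells treated for 72 h at 37 degrees C in phenol-red-free DMEM containing 10% FBS.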
* marks the source's active call; other numbers are inactive results; i = inactive; ? = inconclusive; / = no result given. Calls come from the whole dose curve; as a rule, active = well fitted curve in the direction sought with a large enough effect; inconclusive = small, poorly fitted or top-dose-only effect, or another doubt; inactive = no such curve, though single readings can be large; an effect the other way counts as inactive or inconclusive. Unless noted, % is set by controls: 0 for no effect and ±100 for the full control effect; potency is the fitted concentration of half-maximal effect.

SMILES	DT40 TDP1 no CPT	TDP1 cell CPT	HT1080 IDH1KD tx	HT1080NT lethal	KB-3-1 tox	KB-V1 cytotox
CCOc1ccc(CNC(=O)c2ccc3c(Cl)c4c(nc3c2)CCCC4)cc1	-68%	21µM*	/	/	i	i
Cc1ccc(-c2nn3c(C)nnc3s2)cc1NCc1c(F)cccc1Cl	18µM*	18µM*	?	?	i	i
Cc1cc(C)cc(NS(=O)(=O)c2ccc3[nH]cc(C(=O)NCc4ccco4)c(=O)c3c2)c1	15µM*	12µM*	5.2µM*	2.6µM*	7.3µM*	i
Cc1ccc([N+](=O)[O-])c(OCCN2CCC(Cc3ccccc3)CC2)c1	?	?	16µM*	21µM*	?	21µM*
COCCN=C1N[C@@H](c2ccc(Br)cc2)C(C(=O)OC)=C(C)N1Cc1ccccc1	?	?	-29%	23µM*	i	i
COc1ccc(OCC(=O)NCC(c2ccc(Cl)cc2)N2CCCCC2)cc1 (configuration not stated)	?	21µM*	/	/	i	i
Cc1ccc(NC(=O)C(C)Sc2nnc3n2CCCCC3)cc1S(=O)(=O)N1CCOCC1 (configuration not stated)	-26%	-7%	1%	-2%	i	i
Cc1cccc(Cn2cc(C(=O)c3ccccc3)c(=O)c3cc4c(cc32)OCO4)c1	?	?	/	/	i	i
C(=N\n1cnnc1)/c1ccc2c(c1)OCO2	-1%	4%	10%	?	i	i
C[C@](N)(Cc1ccc(O)cc1)C(=O)O	-10%	3%	/	/	/	/
COc1ccc([C@@H]2[C@@H]3C(=O)N(C(C)(C)C)C(=O)[C@@H]3[C@]3(C)C(=O)N(c4cccc(Cl)c4)C(=O)N23)cc1	-2%	7%	-2%	0%	i	i
O=C(c1ccccc1)c1ccc(O)c(O)c1O	?	4%	0%	0%	i	i
CC(C)c1nc2ccc(Br)cn2c1NC1CCCC1	-1%	-2%	-2%	0%	i	i
CCOC(=O)C1CCCN(S(=O)(=O)c2ccccc2)C1 (configuration not stated)	-6%	3%	-1%	0%	i	?
C=CCOC(=O)C1=C[C@H](c2cn(C(C)=O)c3ccccc23)C[C@H](OCc2ccc(CO)cc2)O1	21µM*	?	-10%	-12%	i	i
CC(=O)c1cccc(S(=O)(=O)N2CCC(C(=O)O)CC2)c1	12%	3%	8%	11%	i	i
CCOC(=O)c1c(C)[nH]c(C)c1S(=O)(=O)N(C)CC(=O)Nc1ccc(C)c(F)c1	-18%	-16%	/	/	i	i
ClC(/C=N/n1cnnc1)=C/c1ccccc1	1.8µM*	15µM*	-4%	-24%	?	i
Cc1ccc(-c2nc3n(n2)C(c2ccccc2Cl)C=C(c2ccc(Cl)cc2)N3)cc1 (configuration not stated)	?	?	/	/	i	i
COC(=O)Nc1sc2c(c1C(N)=O)CCCCCC2	21µM*	16µM*	-2%	9%	i	i
CCC(C)[C@H](N)C(=O)N[C@H]1CCC2C3CC=C4C[C@@H](O)CC[C@]4(C)C3CC[C@@]21C (some centres not stated)	?	?	?	?	i	i
COc1cccc(-c2ncc3ccccc3c2COC(=O)c2ccc(Br)cc2)c1	?	-27%	0%	-17%	i	i
COc1ccc(/C=N/NC(=O)C(=O)NCc2cccnc2)cc1	6%	20%	-17%	-3%	i	i
O=[S+]([O-])(Nc1ccccc1F)c1cccc(NC/C=C/c2ccccc2)c1	/	/	/	/	i	i
CCCCn1c(-c2cccnc2)n[nH]c1=S	5%	-3%	-8%	7%	i	i
SMILES	DT40 TDP1 no CPT	TDP1 cell CPT	HT1080 IDH1KD tx	HT1080NT lethal	KB-3-1 tox	KB-V1 cytotox
O=C(Nc1cccc(-c2nc3ncccc3o2)c1)c1ccc(-c2cccc(Cl)c2Cl)o1	6.5µM*	5.8µM*	/	/	i	6.5µM*
COc1ccc(-n2nnnc2C2CCN(S(=O)(=O)c3ccc(F)cc3Cl)CC2)cc1	16µM*	?	/	/	/	/
COc1ccc(S(=O)(=O)c2nnn(-c3ccccc3Cl)c2N)cc1	-9%	-20%	-5%	-3%	i	?
CCCCCCc1cc2cc(S(=O)(=O)c3ccc(F)c(Cl)c3)c(=O)oc2cc1O	7.3µM*	5.8µM*	?	16µM*	i	15µM*
Cc1nc2ccccc2c(=O)n1NC(=O)c1c(F)cccc1F	13%	-3%	3%	0%	i	i
CCSc1ccc(C(=O)Nc2cccc(C)n2)cc1[N+](=O)[O-]	?	-12%	-9%	-1%	?	?
CCN(CC)CCn1c2ccccc2c2cnc(N)c(C#N)c21	21µM*	?	?	-13%	23µM*	?
COc1ccccc1NC(=O)C(=O)NCCC1CCCCN1S(=O)(=O)c1ccc(F)cc1 (configuration not stated)	18µM*	15µM*	-8%	-5%	i	i
CCOC(=O)c1cc(C#N)c(Oc2ccccc2OC)nc1-c1ccccc1	23µM*	?	-18%	-17%	?	i
CCN1CCN(c2ccc(S(=O)(=O)N3CCCCC3)cc2NC(=O)Cc2ccccc2)CC1	-13%	-21%	0%	1%	i	i
Cc1ccc(C(=O)Nc2nnc(S(=O)(=O)N3CCCc4ccccc43)s2)cc1	15%	-11%	/	/	i	i
COc1ccc(OC)c(-c2cc(-c3cccnc3)nc(N)c2C#N)c1	0.92µM*	0.92µM*	1.5µM*	1.8µM*	2.1µM*	2.6µM*
Cc1ccc(S(=O)(=O)N2CCOCC2)cc1C(=O)N1CC(C)OC(C)C1 (configuration not stated)	-14%	-10%	13%	2%	i	i
CC(C)c1ccc(Nc2c(-c3ccsc3)nc3ccc(Cl)cn23)cc1	?	?	/	/	i	i
CC(C)(C)C(=O)OCCNc1nc(-c2ccccc2)nc2ccccc12	21µM*	?	8%	11%	i	?
O=C(Nc1cccc2ccccc12)c1cnn2c1NC(=C1CC1)C=C2C(F)F	?	?	/	/	i	i
COC(=O)c1scc(-c2ccc(C)cc2)c1S(=O)(=O)N1CCN(c2ccc(F)cc2)CC1	1.8µM*	8.2µM*	/	/	i	i
COc1cccc(CNC(=O)Nc2cc(C(=O)NCc3cccc(F)c3)ccc2N2CCCC2)c1	?	?	/	/	?	i
CCCCNC(=O)c1ccc2c(c1)N(Cc1ccc(F)cc1)C(=O)c1ccccc1S2=O (configuration not stated)	18µM*	23µM*	/	/	i	?
CCOC(=O)c1ccc(NC(=O)CSc2nccn2C)cc1	?	?	1%	17%	i	i
